Source: PubChem BioAssay (NCI)
Compounds without any hit were thinned out: in the full panel of roughly 83,000, 20% have a hit.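 The endpoint reported here, percent growth, reads 100 for growth as untreated, 0 for no net growth and -100 for all cells dead.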 Values without a mark were called inactive. Activity calls are given as the source filed them. The calls were made as follows: active = growth percent below 10; inactive = the rest.

Experiments:
Test in all cases: NCI-60 one-dose screen, 48 h (100 = growth as untreated, 0 = no growth, -100 = all killed)
NCI-H23 lung = conditions: 10 µM unless noted
NCI-H226 lung = conditions: 10 µM unless noted
NCI-H322M lung = conditions: 10 µM unless noted
HOP-62 NSCLC = conditions: 10 µM unless noted
NCI-H460 lung = conditions: 10 µM unless noted
HOP-92 NSCLC = conditions: 10 µM
NCI-H522 lung = conditions: 10 µM unless noted
A549/ATCC NSCLC = conditions: 10 µM unless noted
786-0 renal = conditions: 10 µM unless noted
COLO 205 colon = conditions: 10 µM unless noted
DU-145 prostate = conditions: 10 µM unless noted
K-562 leukemia = conditions: 10 µM unless noted
MALME-3M melanoma = conditions: 10 µM unless noted
MDA-MB-231 breast = conditions: 10 µM unless noted
RXF 393 renal = conditions: 10 µM unless noted
SF-268 CNS = conditions: 10 µM unless noted
SF-295 CNS = conditions: 10 µM unless noted
SF-539 CNS = conditions: 10 µM unless noted
UACC-257 melanoma = conditions: 10 µM unless noted

Structure (SMILES) | growth (NCI-H23 lung) | growth (NCI-H226 lung) | growth (NCI-H322M lung) | growth (HOP-62 NSCLC) | growth (NCI-H460 lung) | growth (HOP-92 NSCLC) | growth (NCI-H522 lung) | growth (A549/ATCC NSCLC) | growth (786-0 renal) | growth (COLO 205 colon) | growth (DU-145 prostate) | growth (K-562 leukemia) | growth (MALME-3M melanoma) | growth (MDA-MB-231 breast) | growth (RXF 393 renal) | growth (SF-268 CNS) | growth (SF-295 CNS) | growth (SF-539 CNS) | growth (UACC-257 melanoma)
NC(=O)c1c(NC(=O)c2ccc(F)cc2F)sc2c1CCC(=O)C2 | 18.5% | 88% | 99.8% | 104% | 109% | 66.1% | 10.2% | 106% | 83.4% | 98.7% | 101% | 15.8% | 63.8% | 39.2% | 85.1% | 34.7% | 99.7% | 16.3% | 81.8%
Cc1ccc(-c2nn(-c3ccccc3)cc2/C=C/C(=O)c2ccc(NC(=O)CCCCCCC(=O)NO)cc2)cc1 | 93.6% | 95.8% | 83.9% | 86.4% | 68.1% | 96.4% | 40.4% | 76.9% | 56.8% | 96.2% | 79.1% | 43.2% | 122% | 78.6% | -2.12% (active) | 81.8% | 88% | 82.5% | 82.3%
COc1ccc(-c2cc(-c3ccc(Cl)cc3)c(C#N)c(=O)n2Cc2ccc(C(=O)O)cc2)cc1 | 85.9% | 100% | 95.5% | 78.6% | 92.4% | 98.3% | 28.5% | 108% | 108% | 109% | 112% | 54.3% | 52.9% | 95.6% | 72.1% | 67.8% | 68.3% | 69.1% | 83.8%
NS(=O)(=O)c1ccc(Nc2nc(N/N=C/c3ccccn3)nc(Nc3ccccc3)n2)cc1 | -7.29% (active) | -49.1% (active) | -9.94% (active) | -28.6% (active) | 3.8% (active) | -46.6% (active) | -32.6% (active) | 35.1% | 8.47% (active) | -42.1% (active) | 4.85% (active) | 12.3% | -68.2% (active) | -29.9% (active) | -74% (active) | -22% (active) | 0.752% (active) | -42.1% (active) | -18.1% (active)
O=C(CSc1nnc(-c2ccc(Cl)cc2)n1-c1ccccc1)Nc1ccc(Br)cc1 | 35.9% | -27.7% (active) | 0.91% (active) | -11.9% (active) | 5.77% (active) | -37.7% (active) | 12.1% | 4.69% (active) | -83% (active) | 51.9% | 41.2% | 40.5% | -3.16% (active) | -29.8% (active) | -31.6% (active) | 42.2% | -34.3% (active) | -66.7% (active) | 50.3%
Cc1ccc(NC(=O)c2ccc(CN3CCN(C)CC3)cc2)cc1Oc1ccc(-c2[nH]nc3ncnc(N)c23)cc1 | 99.6% | 98.5% | 97.3% | 104% | 110% | 98.3% | 89.9% | 98.8% | 63.7% | 28.1% | 106% | 9% (active) | 68.8% | 95.9% | 78.3% | 89% | 103% | 85.9% | 98.5%
CCN1CCN(Cc2cn(-c3ccc(S(N)(=O)=O)cc3)nn2)CC1 | 108% | 96.5% | 106% | 107% | 108% | 104% | 97.8% | 109% | 102% | 109% | 108% | 104% | 111% | 104% | 116% | 103% | 105% | 99.3% | 107%
N#Cc1cccc(CN2CCc3ncn(Cc4ccc(Cl)cc4)c(=O)c3C2)c1 | 26.2% | 30.4% | 42.9% | 31.2% | 13.5% | 30.3% | 16.6% | 24.9% | 42.8% | 11.7% | 26.9% | 24.2% | 41.5% | 26.9% | 14.3% | 27.2% | 8.57% (active) | 33.6% | 12.3%
NS(=O)(=O)c1ccc(Nc2nc(N/N=C/CCc3ccccc3)nc(Nc3ccccc3)n2)cc1 | 104% | 104% | 108% | 108% | 104% | 97.4% | 87.1% | 106% | 93.6% | 105% | 109% | 96.7% | 113% | 97.5% | 96% | 107% | 106% | 98.3% | 112%
C=C1CC[C@@H]2[C@]3(C)COC(c4ccccc4)O[C@@H]3CC[C@@]2(C)[C@@H]1C/C=C1/C(=O)OC[C@H]1O (some centres undefined) | 96.8% | 96.1% | 97.1% | 110% | 99.8% | 105% | 63.5% | 92.6% | 111% | 108% | 92.1% | 43.7% | 110% | 99.3% | 127% | 97.5% | 102% | 92.1% | 85%
Nc1cc(F)ccc1NC(=O)c1ccc(NC(=O)C/C=C/c2cccnc2)cc1 | 62.5% | 70.8% | 67% | 48.7% | 56.8% | 25.2% | 15.2% | 55.9% | 72.6% | 21.2% | 23.7% | 26% | 47.6% | 57.2% | 87.1% | 53.7% | 41.6% | 11.9% | 55.8%
Fc1ccc(-c2cc3nc(C(Cl)Cl)nc(-c4ccco4)n3n2)cc1 | 37.3% | 93.2% | -22.3% (active) | -18.8% (active) | -17.3% (active) | -15.1% (active) | 89.9% | -20.1% (active) | 33.2% | -45.4% (active) | -48.2% (active) | 33.4% | 93.3% | -26.2% (active) | -65.6% (active) | 3.07% (active) | -9.65% (active) | -43.4% (active) | 30.8%
CCCCc1nc(/C=N/Nc2nc(Nc3ccccc3)nc(Nc3ccc(S(N)(=O)=O)cc3)n2)c(Cl)[nH]1 | 101% | 99% | 99.1% | 101% | 100% | 60.1% | 41.9% | 108% | 95.3% | 72% | 84.6% | 38% | 99.7% | 67% | 117% | 65.9% | 102% | 81.2% | 108%
COc1ccc(N2CCN(C3=C(Cl)C(=O)C(C)=C(C)C3=O)CC2)cc1 | 106% | 99.2% | 106% | 91.5% | 104% | 102% | 92.3% | 108% | 118% | 125% | 108% | 83.1% | 110% | 88.2% | 153% | 105% | 108% | 105% | 102%
CC1=CC(=O)C2=C(C)CC(OC(=O)CCc3ccccc3)[C@@H]3[C@H](OC(=O)[C@@H]3C)[C@@H]12 (some centres undefined) | 95.4% | 97.9% | 96.8% | 102% | 103% | 92.6% | 77.4% | 89% | 92.6% | 95.2% | 101% | 84.2% | 113% | 96.8% | 122% | 98.8% | 90.7% | 94.1% | 91.6%
O=C(CSc1nnc(-c2ccc3nc(-c4ccccc4)[nH]c3c2)o1)Nc1ccc(C(=O)/C=C/c2ccccc2)cc1 | 100% | 106% | 102% | 104% | 113% | 149% | 93.4% | 106% | 102% | 110% | 107% | 112% | 94.5% | 105% | 114% | 109% | 109% | 96.8% | 103%
